Compounds with a hit are over-represented: about 3.3% of the library has one in this group of screens.
RE007 growth inh = less growth of the S. pombe RE007 Vpr strain | S. pombe RE007 Vpr strain, BacTiter-Glo ATP luminescence, 24 h | actives 0.21% (n = 360,000) | Potency, µM (series often up to 92.2 µM), for inactives: at the highest dose activity change, negative = less growth, most hits filed as inhibitors | AID 651644; active = well fitted falling curve with a large enough effect; inconclusive = small, poorly fitted or top-dose-only effect; inactive = no such curve, though single readings can be large or run the other way; also: nearly all actives have a fitted effect of over 50% in size
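Fission yeast RE007 carrying one integrated HIV-1 vpr copy, seeded at OD 0.01 in PMG+AL medium with 23 nL pinned compound. Grown 24 h at 30 degrees; viability read by BacTiter-Glo luminescence after 5 min.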
FBPA Giardia inh = Giardia lamblia aldolase inhibition; A8B2U2; purified Giardia FBPA; Potency, µM (doses to about 59.6 µM), without a hit: at the top dose activity, negative = inhibition, most hits filed as inhibitors; actives 0.71% (n = 290,000); AID 2451; also: nearly all actives have a fitted effect of over 55% in size
Target sequence (A8B2U2 whole entry, looked up): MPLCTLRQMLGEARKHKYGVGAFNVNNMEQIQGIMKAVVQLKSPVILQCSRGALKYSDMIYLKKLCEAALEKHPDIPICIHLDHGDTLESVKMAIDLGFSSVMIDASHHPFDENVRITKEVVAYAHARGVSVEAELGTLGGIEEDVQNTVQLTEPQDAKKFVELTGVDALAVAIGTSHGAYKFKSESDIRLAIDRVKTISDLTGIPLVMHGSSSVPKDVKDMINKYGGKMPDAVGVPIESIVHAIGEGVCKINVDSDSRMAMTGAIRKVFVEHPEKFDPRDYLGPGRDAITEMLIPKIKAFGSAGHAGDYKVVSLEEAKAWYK
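40 nM FBPA preincubated 10 min at RT with compound (up to 57.5 uM final), then substrate plus GAPDH/TPI/NAD/arsenate coupling and diaphorase/resazurin added. Fluorescence read after 20 min at RT, 525/598 nm.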
LmPK inh = LmPK (Leishmania mexicana) enzyme inhibition; Q27686; purified LmPK, Kinase-Glo ATP luminescence, 1 h; Potency, µM (titrated, usually from 57.5 µM), without a hit: at the highest dose activity change, negative = inhibition, hits mostly inhibitors; actives 0.37% (n = 290,000); AID 1721
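Pyruvate kinase activity monitored as ATP production (luciferase luminescence). Conditions: 0.1 nM enzyme, 0.5 mM PEP, 0.1 mM ADP, 1 h, RT; normalized against uninhibited and no-enzyme wells.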
TbPYK inhibitor = blocks Trypanosoma brucei pyruvate kinase; Q57TT1; TbPYK enzyme, Kinase-Glo Plus ATP luminescence, 45 min; Potency, µM (top dose mostly 76.8 µM), without a hit: at the top dose activity, negative = inhibition, most hits filed as inhibitors; actives 0.12% (n = 410,000); also: nearly all actives have a fitted effect of over 50% in size
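Quantitative HTS: titrated library compounds versus trypanosomal pyruvate kinase in TEA buffer (pH 7.2) containing KCl, MgCl2, BSA and Tween-20. Reactions were initiated with ADP, 130 uM final. Kinase-Glo Plus luminescence was read after 45 min at RT.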
Sm TGR inh = S. mansoni TGR enzyme inhibition | Q962Y6 | purified TGR, DTNB reduction, TNB absorbance 405 nm | Potency, µM (doses to about 114 µM), inactives show top-dose activity change, negative = inhibition, most hits filed as inhibitors | actives 3% (n = 360,000); also: nearly all actives have a fitted effect of over 60% in size
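TGR 20 nM + NADPH 100 uM (dispensed conc.), cpd preinc 15 min RT; start with NADPH (500 uM addition) then DTNB (15 mM addition). Kinetic TNB absorbance, 405 nm filter. Four-parameter Hill fit across titration.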
An asterisk follows results filed as active; u = inconclusive; x = no result shown; [ ] = dose if it differs, or a comment. Unless noted, calls follow the shape of the dose curve; as a rule, active = well fitted curve in the direction sought with a large enough effect; inconclusive = small, poorly fitted or top-dose-only effect, or another doubt; inactive = no such curve, though single readings can be large; an effect the other way counts as inactive or inconclusive. % is scaled to controls: 0 for no effect and ±100 for the full control effect; potency is read from the fitted curve at half-maximal effect.

SMILES	RE007 growth inh	FBPA Giardia inh	LmPK inh	TbPYK inhibitor	Sm TGR inh
COc1ccc(C2/C(=C(/O)c3cnn(-c4ccccc4)c3C)C(=O)C(=O)N2CCN(C)C)cc1OC (stereo unspecified)	3.8%	x	x	3.2%	x
O=C(NP(=O)(N1CCCC1)N1CCCC1)C1=C(N2CCOCC2)/C(=C/c2cccc([N+](=O)[O-])c2)CC1	-15.1%	-1.8%	-2.0%	-3.7%	17.8µM*
CN1C(=O)NC(c2cccc(O)c2)C(C(=O)c2cccs2)C1(O)C(F)(F)F (stereo unspecified)	-13.1%	9.5%	-1.1%	2.1%	3.55µM*
Cc1ccc(C(=O)COC(=O)C(Cc2c[nH]c3ccccc23)NC(=O)c2ccc(C(C)(C)C)cc2)cc1 (stereo unspecified)	x	x	x	-14.2%[15.4 µM]	11.2µM*
CCOC(=O)/C=c1\s/c(=C(\C#N)C(=O)NC)n(-c2ccccc2)c1=O	12.4%	-0.4%	-8.3%	-9.8%	-4.6%
CCNC(=O)O/N=C1\CCCCC1c1ccc([N+](=O)[O-])cc1[N+](=O)[O-] (stereo unspecified)	-11.1%	u	5.5%	-3.0%	12.6µM*
Cc1c(NC(=O)C(C)OC(=O)c2ccc([N+](=O)[O-])s2)c(=O)n(-c2ccccc2)n1C (stereo unspecified)	-5.9%	-6.0%	3.6%	1.2%	-29.8%
Cc1cc(C(=O)CCl)c(C)n1CCc1ccccc1	-9.8%	u	1.3%	4.1%	8.91µM*
CCOC(=O)C1CCN(/C=C2/C(=O)NC(=O)N(c3cccc(C)c3C)C2=O)CC1	-2.1%	1.4%	-0.2%	1.6%	8.91µM*
CC(=O)Oc1c(C)cc(O)c2ccccc12	x	u	-6.1%	x	39.8µM*
CN(C)CCCN(C(=O)CCOc1ccccc1)c1nc2ccc(F)cc2s1	-21.8%	-0.2%	-8.9%[11.5 µM]	-7.1%	0.631µM*
Cc1nnc(NC(=O)C2CCCC2)s1	11.7%	x	-9.8%	-7.1%	-9.3%
O=C(NCC1CCCO1)c1csc(Nc2cccc3ccccc23)n1 (stereo unspecified)	11.1%	16.1%	14.1µM*	4.1%	0.5%
CCOP(=O)(Cc1cc(C(C)=O)c(C)o1)OCC	1.1%	-14.5%	-0.9%	u	39.8µM*
O=C(CSc1ccc(-c2ccco2)nn1)NC1CCCC1	22.0%	-4.5%	-5.7%	-3.7%	17.8µM*
COC(=O)CNC(c1ccccc1)c1cc(Br)ccc1NC(=O)CCN1CCOCC1 (stereo unspecified)	4.6%	-3.6%	-0.1%	-27.0%	8.91µM*
CC1CCN(CCCn2c(=S)[nH]c3c(sc4ccc([N+](=O)[O-])cc43)c2=O)CC1	5.6%	-20.5%	5.4%	-8.0%	-0.8%
O=C(CC1C(=O)NCCN1Cc1cccc(F)c1)NC1CCC1 (stereo unspecified)	-14.8%	-16.3%	-0.4%	-0.5%	u
COc1ccc(-n2ncc3c(NCc4ccco4)ncnc32)cc1	14.5%	-15.5%	0.5%	-3.0%	50.1µM*
Cc1ccc(C(=O)Nc2ncc3c(Cl)cccc3n2)cc1	u	-9.2%	12.6µM*	-19.0%	13.3%
CN1CCN(CC(=O)Nc2ccc(Cl)cc2Cl)CC1	-3.7%	4.9%	-3.1%	-1.4%	6.9%
CCCn1c(SCC(=O)NCc2ccco2)nnc1C(C)C	-3.3%	-8.6%[12.9 µM]	6.6%	-0.9%	u
CCOC(=O)c1c(-c2ccccc2)nc2c(C)cccn12	14.1µM*	1.2%	-2.3%	-3.8%	5.3%
COCCn1c(C)cc(O)c(C(c2ccccc2)N2CCN(CCO)CC2)c1=O (stereo unspecified)	x	x	x	-8.4%	3.55µM*
Cc1cc(NC(=O)c2ccoc2C)ccc1Br	u	x	x	-12.1%	6.2%
SMILES	RE007 growth inh	FBPA Giardia inh	LmPK inh	TbPYK inhibitor	Sm TGR inh
CC(=O)Nc1ncc2c(n1)CC(c1ccco1)CC2=O (stereo unspecified)	4.4%	-18.2%	4.6%	1.2%	-27.1%
COc1cccc(C(=O)Nc2ccccc2-c2ccccc2)c1	u	x	x	-0.5%	-3.6%
CN1CCN(S(=O)(=O)c2ccc(NC(=S)NC(=O)C3CCCC3)cc2)CC1	-3.7%	1.7%	-1.7%	2.7%	-18.7%
COCCNc1nc2c(c(=O)n(Cc3ccccc3F)c(=O)n2C)n1C	4.3%	5.7%	-7.1%	-2.2%	11.8%
CCCc1cc(=O)n2[nH]c(-c3ccc(C)cc3)nc2n1	x	x	x	0.4%	7.0%
CN(C)CCCN(C(=O)CCOc1ccccc1)c1nc2c(F)cccc2s1	-14.8%	1.7%	-2.0%[11.5 µM]	u	0.398µM*
COc1cc(CC(=O)Nc2ccccc2N2CCOCC2)cc(OC)c1OC	-2.8%	18.8%	4.9%	0.7%	-0.6%
C[C@@H]1CN([C@H](C)CO)S(=O)(=O)c2ccc(-c3cccc(C(=O)N(C)C)c3)cc2O[C@H]1CN(C)C(=O)Nc1ccc(F)cc1	-9.2%	x	x	11.4%	x
C/C(=N/NS(=O)(=O)c1ccc(C(C)C)cc1)c1ccncc1	11.2%	-4.6%	5.0%	-4.9%	10.9%
CC(C)C1Oc2ccccc2N(CC(=O)N(C)C2CCCCC2)C1=O (stereo unspecified)	-2.8%	x	0.0%	-1.6%	-1.0%
O=C(O)/C=C/C(=O)NNC(=O)c1cc(-c2ccccc2)n[nH]1	11.5%	-16.2%	1.8%	u	39.8µM*
COc1cccc(-n2nnnc2SCC(=O)NCc2ccco2)c1	2.6%	-3.4%	4.5%	-0.9%	50.1µM*
O=C(CSc1ccc(-c2ccco2)nn1)NC1CCCCC1	0.2%	-11.3%	6.1%	-15.0%	8.91µM*
COc1cc(/C=C2\NC(=O)NC2=O)cc(Br)c1OC	-3.6%	-16.7%	0.0%	0.7%	-12.4%
CCCNC(=O)c1csc(Nc2cccc3ccccc23)n1	-3.3%	-5.1%	5.0%	-8.0%	-3.5%
O=CC(Br)P(=O)(N1CCOCC1)N1CCOCC1 (stereo unspecified)	21.0%	0.0%	0.9%	u	44.7µM*
COc1ccc(S(=O)(=O)N2CCN(c3cccc(C)c3C)CC2)c2ccccc12	x	x	x	1.2%	0.5%
O=c1[nH]nc(CNc2ccc(O)cc2)c2ccccc12	-15.9%	17.7µM*	-9.1%	-16.1%	35.5µM*
CC(C)(O)C#Cc1ccc(C(=O)N2CCCC(CNS(=O)(=O)c3cccs3)C2)o1 (stereo unspecified)	15.2%	x	7.1%	-11.3%	11.2µM*
CC(=O)N(Cc1ccc(F)cc1)C1=C(NCc2ccccc2)C(=O)c2ccccc2C1=O	7.08µM*	u	-2.4%	-2.0%	-11.7%
CC(C)C[C@@H](CNCC(=O)[C@H](CC(=O)O)NC(=O)c1[nH]cnc1C(=O)N[C@H](CN)CC(C)C)NC(=O)c1nc[nH]c1C(=O)N[C@@H](Cc1ccccc1)C(=O)O	1.8%	x	x	-2.6%	x
COc1ccc(NC(=S)NC(=O)c2csnn2)cc1	-12.7%	-20.2%	2.7%	-4.1%	0.0%
COC(=O)Cn1c(=NC(=O)C2CC2)sc2c(C)cc(C)cc21	6.4%	x	x	6.4%	x
CCC1CCCCN1CC(=O)c1c(C)[nH]c2cc(C)ccc12 (stereo unspecified)	-9.8%	u	1.0%	4.6%	44.7µM*
Cn1cc(/C(Cc2ccccc2)=N\O)c2ccccc21	u	-2.6%	18.0%	0.2%	5.9%[11.4 µM]

Compound activity: PubChem BioAssay, National Center for Advancing Translational Sciences (NCATS)
